In the library only some 4.6% were active in any assay of this set; here they are far more common.
KKLEB cytotox – counter-screen for CF NF-kB inhibitors: cytotoxicity; KKLEB CF airway cells viability, ATPlite luminescence, overnight; active compounds read low; cells stimulated with P. aeruginosa culture filtrate; activity change (cytotoxicity), % at 5 µM; 360,000 compounds, 0.36% hits;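 active = corrected activity change at or below -50% at 5 µM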
Peg3 promoter – reduces Peg3 promoter-driven luciferase expression in HeLa; AID 588405; inhibition, % at 20 µM; HeLa PEG-Prom luciferase reporter, luminescence, overnight; 360,000 compounds, 1.7% hits;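 active = inhibition of at least 50% at 20 µM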
CF NFkB inh – inhibitors of cystic fibrosis induced NF-kB; KKLEB NF-kB-GFP reporter, PAF-induced, GFP fluorescence overnight; inhibition, % at 5 µM; 360,000 compounds, 0.86% hits; AID 588850;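 active = at least 50% inhibition at 5 µM, scaled per plate between neutral and stimulator controls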;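 note: PAF is a Pseudomonas aeruginosa culture filtrate used as stimulus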
HIF-2a inh – HIF-2a inhibition; 786-0 RCC cells HIF-2a reporter, luciferase luminescence, overnight; 360,000 compounds, 0.72% hits; inhibition, % at 18.8 µM;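 active = inhibition of the luminescence signal of 40% or more relative to plate controls, in a single-dose primary screen at 18.75 µM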
ABHD5 PLIN5 PPI – inhibitors of human ABHD5-perilipin-5 interaction; 360,000 compounds, 0.78% hits; inhibition, % at 4 µM; Split G. princeps luciferase complementation, luminescence, 4 h; Q00G26+Q8WTS1;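 active = inhibition above the mean inhibition across every tested compound plus 3 SD, cut at about 22% in these data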
Mdm2 MdmX PPI – inhibitors of human Mdm2/MdmX interaction; O15151+Q00987; SaOS-2 split-luciferase Mdm2/MdmX complementation, luminescence; inhibition, % at 8 µM; 330,000 compounds, 3% hits; AID 485346;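 active = inhibition of at least 50% at 8 µM in the primary screen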
Target sequence (O15151 whole entry, looked up): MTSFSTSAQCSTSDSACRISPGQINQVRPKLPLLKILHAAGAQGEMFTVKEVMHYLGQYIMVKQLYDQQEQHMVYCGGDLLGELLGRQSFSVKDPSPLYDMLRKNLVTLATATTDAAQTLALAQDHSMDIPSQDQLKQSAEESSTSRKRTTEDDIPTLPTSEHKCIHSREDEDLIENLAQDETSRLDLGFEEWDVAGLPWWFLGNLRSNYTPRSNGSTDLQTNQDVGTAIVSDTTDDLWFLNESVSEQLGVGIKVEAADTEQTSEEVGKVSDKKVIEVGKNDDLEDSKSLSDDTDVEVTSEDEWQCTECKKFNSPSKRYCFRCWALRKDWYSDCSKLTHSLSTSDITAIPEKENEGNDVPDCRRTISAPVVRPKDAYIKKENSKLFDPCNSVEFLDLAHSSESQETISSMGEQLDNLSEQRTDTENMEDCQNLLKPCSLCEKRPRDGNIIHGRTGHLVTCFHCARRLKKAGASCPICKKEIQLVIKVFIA
Target sequence (Q00987 whole entry, looked up): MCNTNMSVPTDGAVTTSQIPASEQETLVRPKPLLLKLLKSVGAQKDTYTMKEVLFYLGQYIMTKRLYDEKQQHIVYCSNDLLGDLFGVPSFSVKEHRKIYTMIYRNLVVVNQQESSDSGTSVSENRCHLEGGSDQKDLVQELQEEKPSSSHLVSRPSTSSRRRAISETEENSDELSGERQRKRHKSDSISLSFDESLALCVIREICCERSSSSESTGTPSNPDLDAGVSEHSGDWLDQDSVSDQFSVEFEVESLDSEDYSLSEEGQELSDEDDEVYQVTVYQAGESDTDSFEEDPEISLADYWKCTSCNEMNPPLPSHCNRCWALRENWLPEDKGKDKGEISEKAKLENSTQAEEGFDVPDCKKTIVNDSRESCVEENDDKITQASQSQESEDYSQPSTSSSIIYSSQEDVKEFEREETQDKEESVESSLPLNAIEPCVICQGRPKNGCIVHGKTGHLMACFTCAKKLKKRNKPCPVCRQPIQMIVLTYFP
Mdm2-MdmX conf – human Mdm2/MdmX binding inhibition, confirmed; shares compounds with Mdm2 MdmX PPI; inhibition, % at 8 µM; luminescent assay; 10,000 compounds, 55% hits; in the data active = inhibition above about 40%
FLuc counter – full-length luciferase inhibition in Mdm2/MdmX counter-screen. AID 504607. SaOS-2 full-length luciferase counterscreen, luminescence. shares compounds with Mdm2 MdmX PPI. inhibition, % at 8 µM. 6,200 compounds, 77% hits;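 active = mean inhibition at 8 µM reaching about 37%, which flags the compound as non-specific, limit read from the data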;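 note: p53-null SaOS-2 cells with luciferase driven by a doxycycline-inducible promoter; compound on cells about two nights before reading with doxycycline added after day one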
Numbers stand for hits; - = inactive; . = not tested or not shown.

SMILES	KKLEB cytotox	Peg3 promoter	CF NFkB inh	HIF-2a inh	ABHD5 PLIN5 PPI	Mdm2 MdmX PPI	Mdm2-MdmX conf	FLuc counter
CNC(=S)N1N=C(c2ccc(C)cc2)CC1c1cc(OC)ccc1OC (configuration not stated)	-	-	-	-	-	-	.	.
COC(=O)c1cc(C(=O)N2CCN(c3cccc(C)c3C)CC2)cc([N+](=O)[O-])c1	-	-	-	-	-	55	48	54
O=C(O)c1ccc(N=NNc2cccc([N+](=O)[O-])c2)cc1	-	-	-	-	-	-	.	.
CN(C)C(=O)CCc1ccc2c3c([nH]c2c1)[C@]1(CCC2CCCC2)[C@@H](C(=O)N2CCOCC2)C[C@H](CC(=O)NCCC2=CCCCC2)C(=O)N1CC3	-	-	-	-	-	54	57	61
CCOc1ccc(N(CC(=O)NC2CCCCC2)C(=O)CSc2nnc(COc3ccccc3)o2)cc1	-	-	-	-	-	55	-	.
O=C(NCC1CCCO1)C(=Cc1cccc([N+](=O)[O-])c1)C(=O)NCC1CCCO1 (configuration not stated)	-	-	-	-	-	65	-	45
O=C1CN(C(=O)c2cccc(Br)c2)c2ccccc2N1	-	-	-	-	-	53	62	52
COc1cc(OC)cc(C(=O)Nc2nc(CC(=O)NCc3ccc(F)cc3)cs2)c1	-	-	-	-	-	70	65	58
CN(C)CCCNc1nc2sc3c(c2c(=O)n1CCc1ccccc1)CCCCC3	-	113.2	-	-	-	69.7	-	.
CCN(CC)Cc1c(C(=O)N/N=C(\C)c2ccncc2)nnn1-c1nonc1N	-	-	-	-	-	-	.	.
CCCN(CCO)CCCc1ccccc1	-	-	-	-	-	-	.	.
COc1cc2c(cc1[N+](=O)[O-])-c1ccc([N+](=O)[O-])cc1C2=NO	-	52	-	-	-	.	.	.
C/C(=N\NC(=O)c1nc2ccccn2c1C)c1cc2ccccc2o1	-	-	-	-	-	-	.	.
CCCCNC(=S)NCc1ccc2[nH]c3c(c2c1)CCCC3	-	-	-	-	-	-	.	.
CCCCN1C(=O)C(CC(=O)NCCCN(C)C)CC(C(=O)N2CCCCCC2)=C1C (configuration not stated)	.	.	.	-	-	.	.	.
COC(=O)C1CCN(S(=O)(=O)CCNC(=O)c2ccccc2)CC1	-	-	-	-	-	.	.	.
CCC1NC(=O)c2cc3ccccc3cc2-n2c1nc1cc(C)cc(C)c1c2=O (configuration not stated)	-	-	-	-	-	.	.	.
O=C(N/N=C/c1ccccn1)c1cc(-c2ccc(Cl)cc2)nc2ccccc12	-	-	-	-	-	76	-	.
Cn1nnnc1SCc1ccc(C(=O)Nc2nccs2)cc1	-	-	-	-	-	-	.	.
COc1cc2ncc(S(=O)(=O)c3ccccc3)c(N3CCCC(C)C3)c2cc1OC (configuration not stated)	-	-	-	-	-	51	-	.
CCN1CCN(Cc2ccc(NC(=O)c3cc(NC(=O)c4ccc5n[nH]nc5c4)cc(OC)c3)cc2C(F)(F)F)CC1	-	-	-	-	-	-	.	.
Cc1ccnc(NC(=O)CSc2nnc3c(n2)[nH]c2ccccc23)c1	.	.	.	.	.	55	56	99
Cc1cc(OCC(=O)Nc2sc3c(c2C#N)CC(C)(C)NC3(C)C)c(C(C)C)cc1Cl	-	-	-	-	-	-	.	.
COc1ccc(/C=C(/NC(=O)c2cccc([N+](=O)[O-])c2)C(=O)O)cc1OC	-	-	-	-	-	-	.	.
Cc1ccc(S(=O)(=O)N2CCCCC2)cc1NC(=O)COC(=O)C1(C)CC1(Cl)Cl (configuration not stated)	-	-	-	-	-	-	.	.
SMILES	KKLEB cytotox	Peg3 promoter	CF NFkB inh	HIF-2a inh	ABHD5 PLIN5 PPI	Mdm2 MdmX PPI	Mdm2-MdmX conf	FLuc counter
O=C(Nc1nnc(C2=COCCO2)o1)c1ccc(S(=O)(=O)N2CCCCC2)cc1	-	-	-	-	-	-	.	.
CCOc1ccc(OCCn2c(=S)[nH]c3c(N)ncnc32)cc1	-	-	-	-	-	-	.	.
O=S(=O)(c1ccccc1)c1nnn2c1nc(NC1CCN(Cc3ccccc3)CC1)c1ccccc12	-	-	-	-	-	54	-	.
COc1ccc(-c2nc(NC(=O)C3CC(=O)N(c4ccc5c(c4)OCCO5)C3)sc2C)cc1 (configuration not stated)	-	-	-	-	-	66	58	36
N#CC1=C(N)Oc2cc3c(cc2C1c1ccc(Cl)cc1)OCO3 (configuration not stated)	-	-	-	-	-	61	46	60
COc1ccc(C(=O)Nc2ccc3ncccc3c2)cc1	-	-	-	-	-	-	.	.
O=C1C=C(Nc2ccccc2C(=O)O)c2ccccc2C1=O	-	-	-	-	-	-	.	.
c1ccc2c(c1)ncn2-c1ccc(-c2ccnc(-c3ccncc3)n2)cc1	-	-	-	-	-	53	-	.
O=C(Nc1nc(-c2ccccn2)cs1)c1cccc(-n2cnnn2)c1	-	-	-	-	-	77	69	-
CCCCNC(=O)c1c(N)n(/N=C/c2ccccn2)c2nc3ccccc3nc12	.	.	.	.	.	60	-	72
COc1cc(C(=O)NC(=S)Nc2ccc(NC(=O)c3ccco3)cc2)cc(OC)c1OC	-	-	-	-	-	54.3	-	.
CCN(CC(=O)Nc1ccc2c(c1)OCCO2)C(=O)C(C)Oc1ccc(F)cc1 (configuration not stated)	-	-	-	-	-	.	.	.
C/C(=N\NC(=O)c1ccc(F)cc1)c1ccccn1	-	-	-	-	-	97.3	60.0	58.2
Nc1nc2c(ncn2[C@@H]2O[C@H](CNCC3=Cc4cc(O)ccc4OC3)[C@@H](O)[C@H]2O)c(=O)[nH]1	-	-	-	-	-	.	.	.
COc1cccc(CNC(=O)Cc2ccc(-c3ccccc3)cc2)c1	-	-	-	-	-	67	59	61
CC(C)CN1CC(C)C(=O)NC1=S (configuration not stated)	-	-	-	-	-	.	.	.
COc1ccc(C2(O)CCN(CC(=O)Nc3nc(-c4ccccc4)cs3)CC2)cc1	-	-	-	-	-	-	.	.
O=C(CCc1ccccc1)NC(c1cccs1)c1cc(Cl)c2cccnc2c1O (configuration not stated)	-	-	-	-	-	.	.	.
CCOC(=O)N(C)C[C@@H]1OCc2cnnn2CCCC(=O)N([C@H](C)CO)C[C@H]1C	-	-	-	-	-	.	.	.
NCCNC(=O)Cn1c(=O)c2c3c(sc2n(Cc2ccccc2)c1=O)CCCC3	-	-	-	-	-	-	.	.
CCOC(=O)c1cc(-c2ccccc2)sc1NC(=O)c1ccc(OC)cc1	.	.	.	.	.	75	-	.
Cc1ccc(C)c(NC(=O)c2ccc3c(c2)CCN3S(C)(=O)=O)c1	-	-	-	-	-	.	.	.
O=S(=O)(N(Cc1ccccc1)[C@H](CO)Cc1ccccc1)N(Cc1ccccc1)[C@H](CO)Cc1ccccc1	-	-	-	-	-	-	.	.
O=C(Nc1nc(-c2ccccn2)cs1)c1ccc(F)c(S(=O)(=O)N2CCOCC2)c1	-	-	-	-	-	76	86	-
